Screens as filed in PubChem BioAssay.
The full list was thinned out, with hits kept by preference.
DUX4 txn inh: DUX4-mediated transcription inhibition; actives 0.8% (n = 37,000); 293T-iDUX4 ZSCAN4-Gaussia luciferase reporter, 24 h; active compounds read low; activity change, negative = inhibition, % (no concentration beside the values); AID 1224904;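 active means mean inhibition of at least 10% in the main channel, exceeding the control channel by a set limit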;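 further: 0% = median of neutral control wells and -100% = median of positive control wells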
An asterisk follows results filed as active.

SMILES	DUX4 txn inh
CC(=O)N1[C@H](CO)[C@H](c2ccccc2)[C@@H]1CN(C(=O)c1ccc(F)cc1)C(C)C	1
COc1cccc(-c2ccc(C3[C@H]4CNC[C@@H]3N4S(=O)(=O)Cc3ccccc3)cc2)c1 (stereo partly specified)	4
O=C1N[C@H](Cc2ccccc2)COCc2cnnn2CC[C@@H]1Cc1cccc(Cl)c1	2
O=C(c1ccc(F)cc1)N1C[C@@H]2N[C@H](C1)C2c1ccc(-c2cccnc2)cc1 (stereo partly specified)	-8
O=C(Nc1ccccc1)N1C[C@H]2[C@@H](c3ccccc31)[C@H](CO)N2Cc1ccccc1Cl	-2
C[C@H](NC(=O)C[C@H]1C[C@H]2c3cc(NC(=O)C4CCOCC4)ccc3O[C@H]2[C@H](CO)O1)c1ccccc1	3
Cc1ccccc1S(=O)(=O)N1CCCCN2[C@H](CO)[C@@H](c3ccc(-c4cccc(F)c4)cc3)[C@@H]2C1	-20*
COc1ccccc1-c1ccc(C2[C@@H]3CN(C(=O)c4cccnc4)C[C@H]2N3)cc1 (stereo partly specified)	10
C/C=C/c1ccc2c(c1)O[C@@H](CN(C)S(=O)(=O)c1ccc(F)cc1)[C@@H](C)CN([C@@H](C)CO)S2(=O)=O	-5
O=C(c1cnccn1)N1C[C@@H]2N[C@H](C1)C2c1ccc(/C=C/c2ccccc2)cc1 (stereo partly specified)	-5
COc1ccc(NC(=O)Nc2ccc3c(c2)[C@@H]2C[C@@H](CC(=O)N4CCN(C)CC4)O[C@@H](CO)[C@@H]2O3)cc1	3
CCCNC(=O)N1C[C@@H](C)[C@@H](OC)CN(C)C(=O)c2cc(NS(C)(=O)=O)ccc2OC[C@H]1C	-2
CCC(=O)N1[C@H](CO)[C@H](c2ccc(C3=CCCCC3)cc2)[C@H]1CNC1CCCC1	4
C[C@H](CO)N1C[C@H](C)[C@@H](CN(C)CC2CC2)Oc2cc(-c3cccc(C#N)c3)ccc2S1(=O)=O	0
C[C@@H]1CN([C@H](C)CO)C(=O)c2cc(N(C)C)ccc2O[C@@H](C)CCCCO[C@@H]1CN(C)Cc1ccc(C(=O)Nc2ccccc2N)cc1	-1
COCC(=O)N1CCC2(CC1)CN(Cc1cccc(Cl)c1)[C@H](CO)c1[nH]c3cc(OC)ccc3c12	2
C[C@@H]1CN([C@H](C)CO)C(=O)c2ccccc2-c2ccccc2CO[C@@H]1CN(C)Cc1ccc(Cl)c(Cl)c1	-52*
CCCNC(=O)N1CC2(C1)CN(Cc1ccc(F)cc1)[C@@H](CO)c1[nH]c3cc(OC)ccc3c12	-2
C[C@H]1CN([C@@H](C)CO)C(=O)c2cc(NS(=O)(=O)c3ccc(Cl)cc3)ccc2O[C@H]1CN(C)CC1CCCCC1	1
CCCNC(=O)N1CC2(CN(C)C2)c2c(n(C)c3cc(OC)ccc23)[C@@H]1CO	10
Cc1ccccc1-c1ccc(C2[C@@H]3CN(Cc4cccnc4)C[C@H]2N3)cc1 (stereo partly specified)	-24*
O=C(Cc1ccncc1)N1CC[C@@H]2[C@H](CO)Nc3ccc(-c4ccccc4F)cc3[C@@H]21	-48*
COc1cccc(NC(=O)N2CC(=O)N3[C@@H](CO)[C@H](c4ccc(C#CC5CCCCC5)cc4)[C@@H]3C2)c1	-47*
O=C(Nc1ccccc1F)N1CCCCN2[C@H](C1)[C@H](c1ccc(C#Cc3cccnc3)cc1)[C@@H]2CO	-10
COc1ccc2c3c(n(C)c2c1)[C@@H](CO)N(C(=O)c1ccccn1)CC31CCN(C)CC1	10
SMILES	DUX4 txn inh
C[C@H]1CN([C@@H](C)CO)C(=O)c2ccccc2-c2ccccc2CO[C@@H]1CN(C)Cc1cccc(C(F)(F)F)c1	-37*
CC(C)C#Cc1ccc([C@H]2[C@@H](CO)N3CCCCN(C(=O)c4ccc(F)cc4)C[C@H]23)cc1	-40*
Cc1ccccc1S(=O)(=O)N1C[C@H](O)COC[C@@H]2O[C@H](CC(=O)NCc3ccccc3Cl)CC[C@H]21	-2
CC(C)C#Cc1ccc([C@@H]2[C@@H](CO)N3CCCCN(C(=O)c4ccc(F)cc4)C[C@H]23)cc1	0
N#Cc1cccc(-c2ccc3c(c2)[C@@H]2[C@@H](CCN2Cc2cncnc2)[C@@H](CO)N3)c1	-5
COc1cccc(S(=O)(=O)N2CCCCN3[C@H](CO)[C@@H](c4ccc(-c5cccnc5)cc4)[C@H]3C2)c1	-8
CC(C)(O)C#Cc1ccc([C@H]2[C@@H](CO)N3CCCCN(C(=O)c4ccc(F)cc4)C[C@H]23)cc1	-5
O=C(c1cccc(F)c1)N1CC[C@@H]2[C@H]1c1cc(C#Cc3ccc(F)cc3)ccc1N[C@@H]2CO	-14*
O=C1N[C@H](c2ccccc2)COCc2cnnn2CC[C@@H]1Cc1ccc(-c2ccccc2)cc1	3
Fc1cccc(CN2[C@@H]3CNC[C@H]2C3c2ccc(-c3ccccc3)cc2)c1 (stereo partly specified)	16
OC[C@H]1[C@@H](c2ccc(C#Cc3ccccc3F)cc2)[C@H]2CN(Cc3cncnc3)CCCCN21	9
CC(C)(C)[S@@](=O)N1Cc2cc(C(=O)N3CCOCC3)nc(-c3cccc(C4=CCCC4)c3)c2[C@H]1CCO	7
OC[C@H]1Nc2ccc(-c3cccc(F)c3)cc2[C@@H]2[C@H]1CCN2Cc1ccc(F)cc1	-24*
